Tcruzi prolif = T. cruzi intracellular proliferation inhibitors, primary screen, cell-based, beta-gal Tulahuen parasites, NIH3T3 host, luminescence; T. cruzi beta-gal in NIH3T3, GalScreen luminescence, 90 h; 77,000 compounds, 5.9% hits; AID 624255, 2012; inhibition, % at 8.34 µM;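 active = mean inhibition above about 93%, with at least 55% of replicates each passing it, limit read from the data, passing the limit was not always enough; inconclusive = only one of those two conditions holds; inactive = neither condition holds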
Pf Dd2 inh = P. falciparum Dd2 growth inhibitors, primary screen, SYBR Green fluorescence, single dose replicates; AID 1159554, 2015; 72 h; stronger effect = lower value; 94,000 compounds, 2.3% hits; activity change, % at 10 µM; in the data active = activity change below about -80%; inconclusive = no clear call, values can overlap the other calls
C diff growth = C. difficile growth inhibitors, primary screen, HTS. Clostridium difficile clinical isolate growth, OD600, 24 h; stronger effect = lower value. growth activity, negative = inhibition, % at 16 µg/mL (by protocol). 86,000 compounds, 0.25% hits. AID 1259249, 2017;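 active = mean growth activity at or below -80% and every replicate also at or below -80%; inconclusive = mean at or below -80% but some replicate above -80%; inactive = mean growth activity above -80%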
Hits are given with their value; i = inactive; ? = inconclusive; nt = not tested or not shown. In the library only some 6.7% were active in any assay of this set; here they are far more common.

SMILES	Tcruzi prolif	Pf Dd2 inh	C diff growth
C[C@@H]1CCCCO[C@H](CN(C)C(=O)Nc2cccc3ccccc23)[C@@H](C)CN([C@H](C)CO)C(=O)c2cc(NC(=O)Nc3ccccc3)ccc2O1	i	i	i
C[C@@H]1CN([C@H](C)CO)C(=O)c2cccc(NC(=O)c3ccc(-c4nccs4)cc3)c2O[C@H]1CN(C)Cc1ccc(C(F)(F)F)cc1	i	-91.4	nt
COc1ccc(NC(=O)Nc2ccc3c(c2)C(=O)N([C@@H](C)CO)C[C@@H](C)[C@H](CN(C)C(=O)Nc2c(C)noc2C)OCCCC[C@@H](C)O3)cc1	i	i	i
CCS(=O)(=O)N1CC2(CN(Cc3ccc4c(c3)OCO4)[C@@H](CO)c3[nH]c4cc(OC)ccc4c32)C1	nt	i	i
CS(=O)(=O)Nc1ccc2c(c1)[C@@H]1C[C@@H](CC(=O)NCCN3CCCCC3)O[C@H](CO)[C@@H]1O2	nt	i	i
Cc1ccccc1-c1cnc2c(c1)C(=O)N([C@@H](C)CO)C[C@@H](C)[C@H](CN(C)Cc1ccncc1)O2	i	i	i
Cc1cccc(S(=O)(=O)N2CC[C@@H]3[C@H]2c2cc(-c4ccccc4F)ccc2N(C)[C@H]3CO)c1	i	i	i
C[C@H](CO)N1C[C@H](C)[C@@H](CN(C)S(=O)(=O)c2cn(C)cn2)Oc2ccc(NC(=O)CCN3CCOCC3)cc2CC1=O	i	i	i
CC(C)CC#Cc1ccc2c(c1)O[C@@H](CN(C)C(=O)C1CC1)[C@@H](C)CN([C@@H](C)CO)S2(=O)=O	i	i	nt
C[C@H](CO)N1C[C@H](C)[C@H](CN(C)C(=O)c2cc(Cl)cc(Cl)c2)OCc2ccccc2-c2c(n(C)c3ccccc23)C1=O	nt	-87	i
CO[C@H]1CN(C)C(=O)c2ccc(NC(=O)Nc3ccc(C(F)(F)F)cc3)cc2OC[C@H](C)NC[C@@H]1C	nt	i	i
C[C@@H]1CN([C@H](C)CO)C(=O)c2cc(/C=C/c3ccccc3)cnc2O[C@H]1CN(C)S(=O)(=O)c1ccc(F)cc1	i	i	i
Cc1noc(C)c1NC(=O)Nc1ccc2c(c1)C(=O)N([C@@H](C)CO)C[C@H](C)[C@H](CN(C)C(=O)C1CCCCC1)OCCCC[C@@H](C)O2	i	i	i
C[C@H]1CN([C@@H](C)CO)C(=O)c2cc(C3=CCCCC3)cnc2O[C@@H]1CN(C)Cc1cccc(F)c1	i	i	i
C[C@@H]1CN([C@H](C)CO)C(=O)c2cc(NC(=O)Cc3ccccc3)ccc2O[C@@H](C)CCCCO[C@@H]1CN(C)S(=O)(=O)c1ccc(F)cc1	i	-89	nt
Cc1ccc(S(=O)(=O)Nc2ccc3c(c2)C(=O)N([C@H](C)CO)C[C@H](C)[C@@H](CN(C)C(=O)Nc2ccccc2)OCCCC[C@@H](C)O3)cc1	i	i	nt
C[C@@H]1CN([C@H](C)CO)C(=O)Cc2cc(NS(=O)(=O)c3cccs3)ccc2O[C@H]1CN(C)C(=O)Nc1ccc(C(F)(F)F)cc1	i	i	i
O=C(C[C@@H]1C[C@H]2c3cc(NS(=O)(=O)c4ccc(F)cc4)ccc3O[C@H]2[C@@H](CO)O1)NCC1CC1	i	i	i
COc1ccc(S(=O)(=O)N(C)C[C@@H]2OCCCC[C@H](C)Oc3ccc(NC(=O)Nc4ccc5c(c4)OCO5)cc3C(=O)N([C@H](C)CO)C[C@H]2C)cc1	i	-82	i
CCCC(=O)Nc1ccc2c(c1)OC[C@@H](C)N(C(=O)c1ccccc1F)C[C@H](C)[C@H](OC)CN(C)C2=O	i	nt	nt
C[C@H]1CN([C@@H](C)CO)C(=O)c2cccc(NS(=O)(=O)c3cn(C)cn3)c2O[C@@H]1CN(C)Cc1ccc(C(=O)O)cc1	i	i	i
C[C@@H]1CN([C@@H](C)CO)C(=O)c2cc(NC(=O)C3CC3)ccc2O[C@@H]1CN(C)Cc1ccc(C(=O)Nc2ccccc2N)cc1	i	i	i
COCC#Cc1ccc2c(c1)O[C@H](CN(C)S(=O)(=O)c1ccc(OC)cc1)[C@@H](C)CN([C@@H](C)CO)S2(=O)=O	nt	i	nt
O=C(C[C@H]1CC[C@@H]2[C@H](COC[C@@H](O)CN2C(=O)Nc2ccc(Cl)c(Cl)c2)O1)NC1CCC1	i	nt	i
CCCC(=O)N1CC2(C1)CN(Cc1ccc(Cl)cc1)[C@H](CO)c1[nH]c3cc(OC)ccc3c12	nt	-90	i
SMILES	Tcruzi prolif	Pf Dd2 inh	C diff growth
Cc1noc(C)c1S(=O)(=O)N(C)C[C@H]1Oc2ccc(NS(=O)(=O)c3cccs3)cc2CC(=O)N([C@H](C)CO)C[C@@H]1C	i	i	i
COc1cccc(S(=O)(=O)Nc2ccc3c(c2)C(=O)N(C)C[C@@H](OC)[C@@H](C)CN(Cc2ccccc2F)[C@@H](C)CO3)c1	nt	i	nt
C[C@@H]1CN([C@H](C)CO)C(=O)c2cc(NC(=O)Nc3ccccc3)ccc2O[C@@H](C)CCCCO[C@@H]1CN(C)C(=O)C1CCCCC1	i	-86	i
C[C@H]1CN([C@@H](C)CO)S(=O)(=O)c2ccc(-c3ccc(C(=O)N(C)C)cc3)cc2O[C@H]1CN(C)C(=O)C1CCC1	i	i	i
C[C@@H]1CCCCO[C@@H](CN(C)S(=O)(=O)c2ccccc2)[C@@H](C)CN([C@@H](C)CO)C(=O)c2cc(NC(=O)Nc3ccc(F)cc3)ccc2O1	i	-80.9	i
COCC#Cc1cnc2c(c1)C(=O)N([C@H](C)CO)C[C@@H](C)[C@@H](CN(C)C(=O)C1CCOCC1)O2	nt	i	i
O=C(NCCCN1CCOCC1)[C@H]1N[C@H]2c3ccc(C4=CCCC4)c(=O)n3C[C@H]2[C@@H]1CO	i	i	i
COc1cccc(-c2ccc3c(c2)[C@@H]2[C@@H](CCN2S(=O)(=O)c2cn(C)cn2)[C@H](CO)N3)c1	i	-81.7	i
Cc1ccc(-c2cnc3c(c2)C(=O)N([C@H](C)CO)C[C@@H](C)[C@H](CN(C)C(=O)c2cccc(F)c2)O3)cc1	nt	i	i
C[C@H]1CN([C@@H](C)CO)C(=O)c2c(c3ccccc3n2C)-c2ccccc2CO[C@@H]1CN(C)S(=O)(=O)c1ccc(Cl)cc1	i	-84.8	nt
C[C@@H]1CN([C@H](C)CO)C(=O)c2c(c3ccccc3n2C)-c2ccccc2CO[C@@H]1CN(C)C(=O)c1cc(Cl)cc(Cl)c1	nt	-92.3	i
COc1ccc(NC(=O)N2CC[C@@H]3[C@H]2c2cc(Br)ccc2N(C)[C@@H]3CO)cc1	i	i	-100
Cc1noc(C)c1S(=O)(=O)Nc1ccc2c(c1)C(=O)N([C@@H](C)CO)C[C@@H](C)[C@H](CN(C)C(=O)Nc1ccc(C(F)(F)F)cc1)OCCCC[C@H](C)O2	i	i	i
CCCNC(=O)N1[C@H](C#N)[C@@H](c2ccccc2C2=CCCC2)[C@@H]1CO	nt	-89.1	i
COc1ccc2c3c([nH]c2c1)[C@H](CO)NCC31CCN(C(=O)c2ccccc2)CC1	nt	-84	i

Source: PubChem BioAssay (Broad Institute)
